Five compounds from PubChem BioAssay can be followed below.

Results filed as inconclusive are left out. Activity calls are given as the source filed them. Rule as the data show it, unless noted: active = percent of DMSO control GFP below about 86%; inactive = the rest, inconclusive results apart.

Test [1] can be described thus: yeast TOR pathway RPL19A-GFP modulators, primary screen, cell-based, S. cerevisiae, multiplex flow cytometry (AID 1862).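 Also: lower values mimic rapamycin by blocking the RPL19A rise seen in DMSO cells.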 To be noted: S. cerevisiae RPL19A-GFP strain, flow cytometry fluorescence, 3 h; at 10 µM; stronger effect = lower value.
The nature of test [2]: modulators of MEP2-GFP levels in yeast, primary screen, S. cerevisiae, multiplex flow cytometry (AID 1867;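 active = GFP response, as percent of the DMSO control, above the screen-wide mean plus 3 SD, about 139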;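 also: median GFP channel fluorescence of barcode-gated MEP2-GFP cells measured by flow cytometry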). To be noted: S. cerevisiae MEP2-GFP strain, 3 h, at 10 µM, stronger effect = higher value, 100% means same as DMSO wells. On the technique in general: In flow cytometry, cells or beads pass a laser one at a time.
A short description of test [3]: modulators of CIT2-GFP expression in yeast, primary screen, S. cerevisiae, GFP fusion, multiplex flow cytometry (AID 1870;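 active = percent response above a set limit, the screen-wide mean plus 3 SD, cut at about 130% in these data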;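 also: barcoded CIT2-GFP strain pooled with four other GFP strains with rapamycin as positive control; median GFP fluorescence per well over plate mean of DMSO wells so 100% = DMSO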). To be noted: 3 h, at 10 µM, stronger effect = higher value.
The nature of test [4]: modulators of LAP4-GFP expression in yeast, primary screen, S. cerevisiae, multiplex flow cytometry (AID 1873;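 active = GFP signal, as percent of the solvent control, above the screen mean plus 3 SD, about 149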). Conditions: 3 h, at 10 µM, stronger effect = higher value.
Test [5] in a line: modulators of AGP1-GFP expression in yeast TOR pathway, primary screen, cell-based, multiplex flow cytometry, S. cerevisiae (AID 1887;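 active = GFP signal above the screen-wide mean plus 3 SD, that is over about 124.5% of the solvent control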;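 also: AGP1-GFP fusion strain of S. cerevisiae within a five-strain barcoded multiplex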). Conditions: 3 h, at 10 µM, stronger effect = higher value.
Test [6] can be described thus: inhibitors of CD8+ T cell-vesicle binding, pilot screen, LFA-1/ICAM-1 modulator project, MLPCN validation set, flow cytometry (AID 2523;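 active = response below a set limit, under 55% cells CD8-positive and vesicle-bound, and CD8 cells' 90th-percentile brightness under 279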;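 as to vesicle binding response: mean PE anti-B7-1 fluorescence of CD8+ cells relative to row control; 100% = QL9-loaded vesicles with DMSO vehicle in the same plate row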). Conditions: 2C mouse CD8+ T cells, at 7 µM, stronger effect = lower value; double positive events: measured here: CD8+/vesicle+ event percentage.
Test [7] concerns the target Integrin beta-1 (Homo sapiens) + Integrin alpha-4 (Homo sapiens) (UniProt P13612+P05556). Nature of the test: inhibition of HUTS-21 binding to VLA-4, pilot screen, VLA-4 allosteric modulator project, U937 cells, HUTS-21 mAb, flow cytometry, validation set (AID 2674;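 active = inhibition above 50%, about 3 SD of the validation set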;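 also: antibody binding induced by the VLA-4 ligand LDV present at three times its Kd; 0% = LDV ligand with antibody and no compound and 100% = antibody without LDV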). To be noted: HUTS-21 LIBS mAb binding, at 6.7 µM, stronger effect = higher value, binding induced by LDV ligand.
Test [8] can be described thus: superoxide lowering in aged yeast cells, pilot screen, validation compound set (AID 2706;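 active = superoxide response below 65% of plate, a cut near 3 SD across the whole screen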;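 also: yeast exposed to compound for one week at 30 degrees C before staining; 100% = mean of all compound wells on the same plate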). To be noted: S. cerevisiae aging, superoxide DHE fluorescence; at 10 µM; stronger effect = lower value.
For test [9], the target named is Beta-adrenergic receptor kinase 1 (Homo sapiens) (UniProt P25098). Nature of the test: GRK2 binders displacing RNA aptamer, biochemical, validation, human GRK2, bead flow cytometry (AID 488806;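 active = aptamer binding inhibition above 30%, about 3 SD of noise from non-fluorescent compounds; inactive = inhibition at or below 30%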). To be noted: bead-bound GRK2, FAM-aptamer displacement, at 10 µM, stronger effect = higher value.
Test [10] deals with Beta-2 adrenergic receptor (Homo sapiens) (UniProt P07550). Nature of the test: beta2AR agonists driving receptor internalization, pilot screen, cell-based, FAP fluorogen, flow cytometry, validation set (AID 504459;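 active = percent response above 42, roughly 3 SD of non-fluorescent test compounds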;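 also: agonist-driven loss of surface beta2AR via internalization measured by FAP dye flow cytometry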). Conditions: Am2.2-beta2AR cells, FAP surface receptor flow cytometry; at 10 µM; stronger effect = higher value.
In test [11] the target is AP-2 complex subunit beta (Homo sapiens) (UniProt P63010). Nature of the test: inhibitors of arrestin peptide binding to AP2, pilot screen, biochemical, validation set, GST-AP2 beads, flow cytometry (AID 504541;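 active = inhibition above 54%, about 3 SD of non-fluorescent compounds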;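 also: AP2 carries R879A mutation and is captured from E. coli lysate; bead-bound FITC arrestin peptide fluorescence measuring arrestin peptide binding to AP2; 0% = DMSO wells and 100% = excess unlabeled arrestin peptide control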). To be noted: FITC arrestin peptide, at 10 µM, stronger effect = higher value, AP2 beta2 appendage fragment, R879A mutant.
The nature of test [12]: yeast V-ATPase proton transport modulators, S. cerevisiae, pHLuorin, HTS validation (AID 504600; in the data active = response above about 15%;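 also: plate controls were DMSO for no effect and reference compound for full effect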). To be noted: S. cerevisiae pHLuorin cytosolic pH, at 10 µM, stronger effect = higher value.
The subject of test [13] is anti-desmoglein-3 scFv antibody binding to human DSG3. Nature of the test: inhibitors of anti-DSG3 scFv binding to DSG3, pilot screen, biochemical, validation compound set, bead-based, flow cytometry (AID 588368;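 active = binding below the plate cutoff, the plate median minus 3 SD, with a reading above zero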;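 also: signal is the median channel fluorescence of bead-bound GFP antibody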). To be noted: Protein G beads, DSG3-Fc, scFv-GFP binding, at 10 µM, stronger effect = lower value.
Test [14] in a line: inhibitors of fungal efflux pumps CDR1, CDR2, MDR1, pilot screen, validation compound set, multiplex, phenotypic (AID 588506;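 active = efflux inhibition above 0.42, the validation set average plus 4 SD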;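 also: Nile Red retained in cells so higher fluorescence means more efflux inhibition; 0 = negative control wells and 1 = enniatin B 25 µM full block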). To be noted: S. cerevisiae pump-expressing triplex, Nile Red efflux flow cytometry; at 10 µM; stronger effect = higher value; the pumps come from Candida albicans.
For test [15], the target named is ATP-binding cassette sub-family B member 6 (Homo sapiens) (UniProt Q9NP58). The test can be described thus: ABCB6 transporter inhibitors, pilot screen, K562-ABCB6 cells, flow cytometry, validation set (AID 588550;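 active = inhibition above the screen-wide mean plus 3 SD, about 51%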;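 also: 0% = DMSO wells and 100% = benzethonium chloride 70 µM positive control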). To be noted: K562-ABCB6 porphyrin accumulation, 1 h, at 10 µM, stronger effect = higher value.
Test [16] is described as follows: promoters of myeloid differentiation in arrested cells, primary screen, cell-based, GFP/MAC1 double positive, flow cytometry, validation set (AID 588685;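 active = differentiation response of at least 50%, scaled between solvent and reference control, from cells with both markers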;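 also: compound exposure lasts four days before antibody staining and flow analysis; 0% = DMSO wells and 100% = 5 µM fulvestrant positive control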). To be noted: ER-HoxA9 marrow cells, stronger effect = higher value, normalized: vehicle 0, fulvestrant 100.

Beta-adrenergic receptor kinase 1 (Homo sapiens), sequence (P25098 whole entry, looked up): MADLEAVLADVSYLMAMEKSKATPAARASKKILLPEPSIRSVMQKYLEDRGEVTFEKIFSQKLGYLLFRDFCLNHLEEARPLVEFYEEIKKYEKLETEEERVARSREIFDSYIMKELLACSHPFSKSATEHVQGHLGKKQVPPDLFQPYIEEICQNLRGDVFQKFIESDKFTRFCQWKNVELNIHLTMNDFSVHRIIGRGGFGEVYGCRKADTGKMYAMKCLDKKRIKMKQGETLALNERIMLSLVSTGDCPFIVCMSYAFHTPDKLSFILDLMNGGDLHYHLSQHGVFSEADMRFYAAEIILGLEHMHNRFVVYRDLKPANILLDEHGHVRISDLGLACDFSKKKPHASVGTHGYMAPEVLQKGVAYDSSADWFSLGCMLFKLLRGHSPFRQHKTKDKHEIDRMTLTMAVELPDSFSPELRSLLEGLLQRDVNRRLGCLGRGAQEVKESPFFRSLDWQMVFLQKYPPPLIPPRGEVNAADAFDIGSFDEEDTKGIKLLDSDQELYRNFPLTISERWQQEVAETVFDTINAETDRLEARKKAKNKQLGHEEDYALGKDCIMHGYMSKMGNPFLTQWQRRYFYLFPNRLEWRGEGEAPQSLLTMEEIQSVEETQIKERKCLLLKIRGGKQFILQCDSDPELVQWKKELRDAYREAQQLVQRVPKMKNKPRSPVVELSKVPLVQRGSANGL
AP-2 complex subunit beta (Homo sapiens), sequence (P63010 whole entry, looked up, the tested form may be a part, one chain of several): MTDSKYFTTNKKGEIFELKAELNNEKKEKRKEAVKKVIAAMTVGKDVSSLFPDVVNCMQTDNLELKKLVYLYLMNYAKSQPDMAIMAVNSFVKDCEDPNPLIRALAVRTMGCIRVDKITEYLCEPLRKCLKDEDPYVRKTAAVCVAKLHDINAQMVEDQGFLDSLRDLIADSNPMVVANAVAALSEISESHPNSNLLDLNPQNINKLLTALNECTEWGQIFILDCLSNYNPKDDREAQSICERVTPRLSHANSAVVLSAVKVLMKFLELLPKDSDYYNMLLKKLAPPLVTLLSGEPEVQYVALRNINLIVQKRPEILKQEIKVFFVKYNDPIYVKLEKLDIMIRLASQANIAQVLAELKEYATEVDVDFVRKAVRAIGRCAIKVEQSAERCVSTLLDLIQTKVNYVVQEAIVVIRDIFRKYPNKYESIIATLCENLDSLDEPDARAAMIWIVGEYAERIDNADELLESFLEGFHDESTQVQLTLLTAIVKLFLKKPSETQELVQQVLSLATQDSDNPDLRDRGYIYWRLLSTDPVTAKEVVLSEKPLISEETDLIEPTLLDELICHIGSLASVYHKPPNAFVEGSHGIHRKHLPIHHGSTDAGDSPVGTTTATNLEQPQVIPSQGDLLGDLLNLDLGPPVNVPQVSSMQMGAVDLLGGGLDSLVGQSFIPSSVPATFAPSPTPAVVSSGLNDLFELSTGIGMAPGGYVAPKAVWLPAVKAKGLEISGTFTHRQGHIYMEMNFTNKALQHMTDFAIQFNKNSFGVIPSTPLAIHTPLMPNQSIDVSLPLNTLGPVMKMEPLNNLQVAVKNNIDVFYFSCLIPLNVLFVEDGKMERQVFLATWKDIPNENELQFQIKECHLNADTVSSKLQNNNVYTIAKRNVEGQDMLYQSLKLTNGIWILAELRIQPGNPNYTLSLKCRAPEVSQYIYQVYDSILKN
ATP-binding cassette sub-family B member 6 (Homo sapiens), sequence (Q9NP58 whole entry, looked up): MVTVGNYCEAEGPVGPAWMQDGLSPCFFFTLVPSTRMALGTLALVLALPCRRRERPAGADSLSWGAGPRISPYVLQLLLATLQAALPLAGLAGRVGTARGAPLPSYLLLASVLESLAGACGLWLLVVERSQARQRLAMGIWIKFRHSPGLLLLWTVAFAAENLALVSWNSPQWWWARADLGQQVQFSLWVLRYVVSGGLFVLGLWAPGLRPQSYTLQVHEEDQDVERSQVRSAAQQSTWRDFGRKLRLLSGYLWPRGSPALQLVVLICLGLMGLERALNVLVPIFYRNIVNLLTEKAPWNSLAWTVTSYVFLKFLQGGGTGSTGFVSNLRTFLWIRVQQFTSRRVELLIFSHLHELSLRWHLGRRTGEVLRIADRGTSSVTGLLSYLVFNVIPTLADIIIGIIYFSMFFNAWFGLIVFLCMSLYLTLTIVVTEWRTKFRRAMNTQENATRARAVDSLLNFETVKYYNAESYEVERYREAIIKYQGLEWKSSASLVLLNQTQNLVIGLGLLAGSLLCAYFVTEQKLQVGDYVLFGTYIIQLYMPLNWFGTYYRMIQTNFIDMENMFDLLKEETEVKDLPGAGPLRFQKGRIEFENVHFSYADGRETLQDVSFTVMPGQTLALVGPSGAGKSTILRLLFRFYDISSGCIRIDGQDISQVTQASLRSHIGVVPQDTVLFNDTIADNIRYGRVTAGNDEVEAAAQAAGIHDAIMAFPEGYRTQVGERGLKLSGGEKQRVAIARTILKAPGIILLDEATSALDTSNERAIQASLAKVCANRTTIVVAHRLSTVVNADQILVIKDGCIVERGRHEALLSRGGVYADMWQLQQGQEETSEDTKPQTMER
Beta-2 adrenergic receptor (Homo sapiens), sequence (P07550 whole entry, looked up): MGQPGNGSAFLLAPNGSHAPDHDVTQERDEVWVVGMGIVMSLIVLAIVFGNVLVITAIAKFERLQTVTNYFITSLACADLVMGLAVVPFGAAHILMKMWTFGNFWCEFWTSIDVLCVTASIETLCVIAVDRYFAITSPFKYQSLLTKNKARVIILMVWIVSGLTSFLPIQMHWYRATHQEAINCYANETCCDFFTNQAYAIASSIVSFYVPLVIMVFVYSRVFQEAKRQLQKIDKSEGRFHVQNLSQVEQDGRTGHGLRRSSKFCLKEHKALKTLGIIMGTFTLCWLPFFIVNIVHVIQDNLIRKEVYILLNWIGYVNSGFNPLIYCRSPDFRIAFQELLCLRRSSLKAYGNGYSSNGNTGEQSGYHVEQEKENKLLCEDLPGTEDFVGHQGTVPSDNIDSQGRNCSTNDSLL
Integrin beta-1 (Homo sapiens) + Integrin alpha-4 (Homo sapiens), sequence (P05556 whole entry, looked up): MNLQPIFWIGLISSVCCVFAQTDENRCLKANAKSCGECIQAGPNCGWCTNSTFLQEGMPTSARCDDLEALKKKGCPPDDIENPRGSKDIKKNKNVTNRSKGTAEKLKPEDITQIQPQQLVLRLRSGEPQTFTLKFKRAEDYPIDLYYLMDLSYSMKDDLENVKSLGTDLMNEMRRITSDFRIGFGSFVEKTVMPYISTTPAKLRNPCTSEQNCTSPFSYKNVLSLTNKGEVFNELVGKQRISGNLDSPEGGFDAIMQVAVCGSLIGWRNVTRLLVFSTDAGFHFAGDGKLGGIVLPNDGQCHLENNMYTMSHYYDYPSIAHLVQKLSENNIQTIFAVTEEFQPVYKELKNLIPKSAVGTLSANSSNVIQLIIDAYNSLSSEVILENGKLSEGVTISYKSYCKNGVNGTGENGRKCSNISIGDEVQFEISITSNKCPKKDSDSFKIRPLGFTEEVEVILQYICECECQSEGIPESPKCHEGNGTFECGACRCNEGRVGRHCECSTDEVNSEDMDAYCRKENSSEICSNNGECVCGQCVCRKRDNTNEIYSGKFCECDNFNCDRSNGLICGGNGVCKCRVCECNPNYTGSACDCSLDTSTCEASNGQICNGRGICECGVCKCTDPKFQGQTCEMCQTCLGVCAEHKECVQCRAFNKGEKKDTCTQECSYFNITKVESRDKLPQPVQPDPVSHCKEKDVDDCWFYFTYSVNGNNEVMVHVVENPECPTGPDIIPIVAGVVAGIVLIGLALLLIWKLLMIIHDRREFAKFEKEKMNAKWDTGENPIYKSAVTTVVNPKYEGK
Integrin beta-1 (Homo sapiens) + Integrin alpha-4 (Homo sapiens), sequence (P13612 whole entry, looked up): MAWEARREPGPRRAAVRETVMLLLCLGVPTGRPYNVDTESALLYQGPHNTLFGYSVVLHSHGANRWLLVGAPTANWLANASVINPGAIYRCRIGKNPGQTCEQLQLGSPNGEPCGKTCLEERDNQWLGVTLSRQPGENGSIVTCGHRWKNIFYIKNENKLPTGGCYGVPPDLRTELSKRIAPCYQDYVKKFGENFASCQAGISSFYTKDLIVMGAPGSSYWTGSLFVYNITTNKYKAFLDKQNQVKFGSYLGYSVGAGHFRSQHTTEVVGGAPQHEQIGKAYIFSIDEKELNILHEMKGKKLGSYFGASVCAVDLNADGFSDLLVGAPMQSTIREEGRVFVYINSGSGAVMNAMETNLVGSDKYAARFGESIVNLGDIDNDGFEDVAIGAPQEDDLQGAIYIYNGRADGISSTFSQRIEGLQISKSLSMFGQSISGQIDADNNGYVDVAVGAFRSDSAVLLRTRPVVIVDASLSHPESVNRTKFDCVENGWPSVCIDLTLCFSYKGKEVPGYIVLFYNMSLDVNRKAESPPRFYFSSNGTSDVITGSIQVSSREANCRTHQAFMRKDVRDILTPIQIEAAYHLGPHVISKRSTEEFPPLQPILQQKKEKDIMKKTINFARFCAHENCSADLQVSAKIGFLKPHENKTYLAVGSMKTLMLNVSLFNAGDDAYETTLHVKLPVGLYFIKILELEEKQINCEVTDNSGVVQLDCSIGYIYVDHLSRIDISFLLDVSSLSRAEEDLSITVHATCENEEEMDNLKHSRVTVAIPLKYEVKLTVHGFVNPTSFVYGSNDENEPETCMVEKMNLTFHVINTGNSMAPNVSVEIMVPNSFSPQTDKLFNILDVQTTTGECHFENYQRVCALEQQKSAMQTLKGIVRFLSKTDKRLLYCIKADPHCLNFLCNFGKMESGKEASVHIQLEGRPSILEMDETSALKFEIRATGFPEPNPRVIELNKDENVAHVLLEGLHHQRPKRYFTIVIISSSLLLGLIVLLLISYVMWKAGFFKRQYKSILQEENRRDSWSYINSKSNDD

The term inhibition denotes the change of the read-out against control, counted positive when it falls. With `Cc1cccc(-n2c(Cc3ccccc3)n[nH]c2=S)c1`, the percent of DMSO control GFP in test [1] was 93.9% (inactive). Besides, the GFP response vs DMSO in [2] is 106% (inactive); in test [4], 124% (inactive). Also, in [3], the percent response of DMSO control is 88.2% (inactive). Further, the GFP response, % of DMSO in test [5] was 100% (inactive). Also, in test [6], the double positive events was found to be 61.2%. Also, in test [6], the vesicle binding response was 102% (inactive). In addition, the inhibition in test [7] was -18.2% (inactive); in [11], -2.3% (inactive); in test [15], 4% (inactive). Besides, in [8], the superoxide response (% of plate) is 103% (inactive). For the same compound, the aptamer binding inhibition in test [9] is 4% (inactive). Also, the values for the response in test [10] and in test [12] were -0.19% (inactive) and 1.08% (inactive), respectively. The binding (% of control) in test [13] is 95.5% (inactive). Further, the efflux inhibition (fraction of control) in [14] is -0.1 (inactive). In addition, in test [16], the differentiation response is -13.6% (inactive).
As to `c1cc(-c2ccncc2)ccn1`, the percent of DMSO control GFP in test [1] is 99.7% (inactive). Also, the values for the GFP response vs DMSO in [2] and in test [4] were 95.2% (inactive) and 108% (inactive), respectively. The percent response of DMSO control in [3] is 106% (inactive). Also, in test [5], the GFP response, % of DMSO is 105% (inactive). The compound also gave a double positive events in test [6] of 58.3%. The vesicle binding response in test [6] was 239% (inactive). The inhibition in [7] is 0.94% (inactive); in test [11], 23.8% (inactive); in test [15], 4% (inactive). The superoxide response (% of plate) in [8] was 117% (inactive). In addition, the aptamer binding inhibition in test [9] was 4% (inactive). Besides, the figures for the response in test [10] and in [12] were 8.34% (inactive) and -5.09% (inactive), respectively. Also, in test [13], the binding (% of control) is 101% (inactive). Besides, the efflux inhibition (fraction of control) in [14] is -0.28 (inactive). Besides, the differentiation response in test [16] is 79.2% (active).
Consider `COC(=O)C1=C(C)NC(C)=C(C(=O)OCCN(C)Cc2ccccc2)C1c1cccc([N+](=O)[O-])c1` (stereo not given), for which the percent of DMSO control GFP in [1] is 101% (inactive). The GFP response vs DMSO is 108% (inactive) in test [2] and 100% (inactive) in test [4]. Moreover, in test [3], the percent response of DMSO control is 96.5% (inactive). For the same compound, the GFP response, % of DMSO in test [5] was 110% (inactive). Besides, the double positive events in [6] was determined as 61.3%. Further, the vesicle binding response in test [6] is 159% (inactive). Besides, the inhibition in [7] is 0.25% (inactive); in [11], 57.5% (active); in test [15] it was -2% (inactive). Besides, in test [8], the superoxide response (% of plate) is 98.7% (inactive). For the same compound, in [9], the aptamer binding inhibition is 1% (inactive). The response in [10] is 0.14% (inactive); in test [12] it was -9.84% (inactive). Besides, the binding (% of control) in test [13] was 97.3% (inactive). In addition, the efflux inhibition (fraction of control) in test [14] is 0.01 (inactive). In addition, the differentiation response in [16] was -1.65% (inactive).
Take `Cn1c(=O)c2c(ncn2CCO)n(C)c1=O`: the percent of DMSO control GFP in [1] was 102% (inactive). The GFP response vs DMSO in test [2] was 112% (inactive); in test [4], 88.6% (inactive). The percent response of DMSO control in [3] was 116% (inactive). Also, in test [5], the GFP response, % of DMSO was 101% (inactive). For the same compound, in test [6], the double positive events stood at 63.6%. Moreover, in [6], the vesicle binding response was 250% (inactive). Besides, the figures for the inhibition in test [7], in test [11] and in test [15] were -32.3% (inactive), -1.93% (inactive) and 6% (inactive), respectively. The superoxide response (% of plate) in test [8] was 98.5% (inactive). Further, in test [9], the aptamer binding inhibition is -2% (inactive). Besides, the response is 15.1% (inactive) in [10] and 0.08% (inactive) in test [12]. Also, the binding (% of control) in test [13] is 106% (inactive). Further, the efflux inhibition (fraction of control) in test [14] was -0.17 (inactive). For the same compound, the differentiation response in [16] was 1.64% (inactive).
In the case of `COc1cc(NC(=O)COc2ccccc2)c(OC)cc1NC(C)=O`, the percent of DMSO control GFP in test [1] was 101% (inactive). In addition, the figures for the GFP response vs DMSO in [2] and in test [4] were 133% (inactive) and 94.6% (inactive), respectively. In test [3], the percent response of DMSO control was 114% (inactive). The GFP response, % of DMSO in [5] is 101% (inactive). In addition, in test [6], the double positive events was determined as 59.7%. Moreover, the vesicle binding response in [6] was 216% (inactive). Besides, the inhibition was -14.9% (inactive) in test [7], -5.93% (inactive) in test [11] and 0% (inactive) in test [15]. Also, in test [8], the superoxide response (% of plate) was 93% (inactive). Besides, the aptamer binding inhibition in test [9] was 1% (inactive). For the same compound, the response in [10] was -3.81% (inactive); in test [12], -0.91% (inactive). Besides, the binding (% of control) in test [13] was 110% (inactive). The efflux inhibition (fraction of control) in test [14] is -0.42 (inactive). In [16], the differentiation response is 5.73% (inactive).
